# Measured values reported in PubChem BioAssay AID588489 (Sanford-Burnham Center for Chemical Genomics, 2011).
# Out of some 360,000 compounds screened, about 1,300 (0.36%) were called active. Many of the other results were omitted from the sample, so actives are more common in it than they were. Values without a mark were called inactive. Rule as the data show it: active = inhibition above about 35% (passing the limit was not always enough); inactive = the rest.
# Biological target: Polyadenylate-binding protein 1 (Homo sapiens) (UniProt P11940)
# Experiment: PAM2 peptide displacement from PABP1 MLLE – biochemical, fluorescence polarization, FITC-PAM2, GST-MLLE, primary screen (AID 588489);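 also: plate controls were DMSO wells with GST-MLLE for no effect and wells lacking GST-MLLE protein for full effect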
# Details: at 20 µM, active compounds read high
# Polyadenylate-binding protein 1 (Homo sapiens), sequence (P11940 whole entry, looked up): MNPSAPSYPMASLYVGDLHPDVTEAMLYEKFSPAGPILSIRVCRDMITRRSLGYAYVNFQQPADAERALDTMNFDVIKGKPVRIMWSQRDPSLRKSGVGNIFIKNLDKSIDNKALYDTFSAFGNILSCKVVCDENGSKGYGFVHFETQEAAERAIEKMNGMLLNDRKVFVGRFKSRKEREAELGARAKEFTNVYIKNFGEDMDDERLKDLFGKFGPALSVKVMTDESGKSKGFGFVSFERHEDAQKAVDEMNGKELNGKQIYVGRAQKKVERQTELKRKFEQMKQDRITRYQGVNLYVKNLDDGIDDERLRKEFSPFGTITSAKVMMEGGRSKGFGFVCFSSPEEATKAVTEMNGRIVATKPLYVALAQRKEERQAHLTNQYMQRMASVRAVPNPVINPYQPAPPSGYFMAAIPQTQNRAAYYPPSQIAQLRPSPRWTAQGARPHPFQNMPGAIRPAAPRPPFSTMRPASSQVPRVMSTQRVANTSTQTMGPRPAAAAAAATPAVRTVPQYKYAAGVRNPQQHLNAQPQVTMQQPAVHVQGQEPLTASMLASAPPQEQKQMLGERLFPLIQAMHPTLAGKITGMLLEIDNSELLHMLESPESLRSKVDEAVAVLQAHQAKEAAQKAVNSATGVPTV
row,Structure (SMILES),inhibition
1,CCc1ccc2c(c1)NC(=O)C2(C)Cc1ccc(OC(F)(F)F)cc1 (configuration not stated),8.45%
2,Cc1cc(=O)n(C)c(=O)n1CCCNc1ccccc1,-0.23%
3,Cc1cccc(NC(=S)Nc2ccc(Cl)c(Cl)c2)c1,37.8% (active)
4,CC(NC(=O)Nc1ccccc1)C(c1cccs1)N1CCN(c2ccccc2)CC1 (configuration not stated),-4.15%
5,O=C(Cc1ccc(Br)cc1)N1CCN(c2ccccn2)CC1,61.7% (active)
6,Nc1ccc2nc3c(=O)[nH]c(=S)[nH]c3nc2c1,177%
7,O=C1N=C2SCCN2/C1=C\c1c(Cl)cccc1Cl,38.4% (active)
8,O=C(CN1C(=O)c2ccc([N+](=O)[O-])cc2C1=O)Nc1nnc(C2CC2)s1,-18.6%
9,O=C(c1ccc(F)cc1)n1c(=S)nc2ccccn21,39% (active)
10,CC(CC(=O)N1CCN(S(=O)(=O)c2ccccc2)CC1)n1cncn1 (configuration not stated),21.2%
11,COc1ccccc1-c1cc2nc(NCc3cccc(Cl)c3)ccn2n1,10.3%
12,CCc1cc2cc(OC)ccc2nc1SCC(=O)Nc1cc(OC)c(OC)cc1C(=O)O,19.2%
13,O=C(CSC1=Nc2ccccc2C2=NC(CC(=O)NCc3ccco3)C(=O)N12)NCc1ccco1 (configuration not stated),38.7% (active)
14,COc1ccc(NC(=O)c2c(C)oc3c2CCCC3)cc1,6.57%
15,O=C(CCC(=O)OCc1cccc(C(=O)Oc2ccccc2)c1)Nc1cccc2ccccc12,9.55%
16,COc1ccc(Br)cc1C(=O)Nc1cccc(C)c1C,21.9%
17,Cc1ccc(C2CCN(C(=S)Nc3cccc(Cl)c3)C2)cc1 (configuration not stated),-122%
18,CC[N+]1(CC)CC2=Cc3ccccc3CC2C1 (configuration not stated),-5.91%
19,Cc1ccc(S(=O)(=O)NNC(=O)Nc2cccc3ccccc23)cc1,3.51%
20,CC(C)c1cc(C(=O)N/N=C/c2ccoc2)c(O)c(C(C)C)c1,-7.21%
21,C#CCOc1ccc(/C=C2/C(=O)ON=C2C)cc1OCC,26.6%
22,Cc1cccc(NC(=O)COC(=O)CCc2ccccc2)c1C,-0.48%
23,O=S(=O)([N-]c1nc2ccccc2nc1-[n+]1ccc(Cc2ccccc2)cc1)c1ccc(Br)s1,43.3% (active)
24,COCCCNC(=O)Cc1ccc(-n2c(C)nc3cccnc32)cc1,18.3%
25,COc1ccc(C(c2nnnn2C2CCCC2)N2CCN(C/C=C/c3ccccc3)CC2)cc1 (configuration not stated),9.42%

row,Structure (SMILES),inhibition
1,C[C@@H]1NS(=O)(=O)c2cc(Cl)ccc2O[C@@H]1c1ccccc1,-9.19%
2,O=C(N/N=C\c1cc(Br)c(Br)o1)C1COc2ccccc2O1 (configuration not stated),-16.5%
3,COc1cc(/C=C2/C(=O)ON=C2C)ccc1OCc1cccc(F)c1,41.5% (active)
4,CC(C)CCn1cnc2c1c(=O)n(CC(=O)NC(N)=O)c(=O)n2Cc1ccccc1,-0.54%
5,COc1ccccc1CNC(=O)CCCn1c(=O)c2ccccc2n(CC(=O)NC2CCCC2)c1=O,12%
6,CC(C)N(c1ccccc1)c1ncnc(NCCC(=O)O)c1[N+](=O)[O-],-7.92%
7,COc1ccc(Cl)cc1-n1c(=S)sc2c(=O)n(-c3ccc(F)cc3)c(SCC(=O)O)nc21,43.8% (active)
8,CCOC(=O)c1c(NC(=O)C2(C)Cc3ccccc3C(=O)O2)sc2c1CCCC2 (configuration not stated),38.6% (active)
9,C/C=C/c1ccc(OCCCCN2CCC(C)CC2)c(OC)c1,-4.4%
10,CN(C(=O)CN1C(=O)S/C(=C\c2ccccc2F)C1=O)C1CCS(=O)(=O)C1 (configuration not stated),34%
11,COc1cc(/C=C/C(=O)OCC(=O)NCCCc2ccccc2)ccc1O,7.53%
12,O=C(C(Cl)Cl)N1CCN(c2ccccn2)CC1,-10.9%
13,CCOC(=O)c1cc2sccc2n1Cc1ccc(C#N)cc1,-2.73%
14,O=C1CSC(c2cccc(F)c2)N1c1ccc(O)cc1 (configuration not stated),1.39%
15,CC(Sc1ccc(S(=O)(=O)N2CCN(C)CC2)cn1)C(=O)NC1CCCC(C)C1C (configuration not stated),-9.12%
16,Cc1ccc(C)c(NC(=S)NNC(=S)Nc2ccc(C(C)C)cc2)c1,30.8%
17,NS(=O)(=O)c1ccc(NC(=S)Nc2ccc(Br)c(Cl)c2)cc1,33.2%
18,CS(=O)(=O)N(CC(=O)N/N=C/c1ccccn1)c1ccc(Oc2ccccc2)cc1,1.62%
19,Cc1cccc(NC(=O)NC(=S)NC(=O)c2ccccc2)c1,41.9% (active)
20,N#Cc1ccc(C2=CC(=O)C[C@H](c3ccc(Cl)cc3)C2)cc1,6.39%
21,FC(F)(F)C1CCCN(c2nsc3ccccc23)C1 (configuration not stated),33.5%
22,CC(=O)c1cnc(SCCN2C(=O)c3ccccc3C2=O)nc1C,4.46%
23,CCCCNC(=O)C1(c2ccc(OC)cc2)CCOCC1,-4.07%
24,Cc1ccccc1NC(=O)N1CCCC1C(=O)NCc1ccccc1 (configuration not stated),-5.08%
25,CNc1nccc(-c2ccc(Cl)cc2)c1C#N,11.5%

row,Structure (SMILES),inhibition
1,COc1cccc(C2SCC(=O)N2c2cccc(C)c2)c1OC (configuration not stated),20.4%
2,O=S(=O)(NC(=S)Nc1ccccc1)c1ccc(F)cc1,33.4%
3,COCCOC(=O)c1sc(=S)n(CCOC)c1N,49.3% (active)
4,CC(C)N(Cc1nnc(-c2ccccc2Br)o1)C(=O)c1cc(Cl)nc2ccccc12,-1.33%
5,COc1ccc(C(CNCC(=O)Nc2ccccc2F)N(C)C)cc1 (configuration not stated),4.22%
6,CCOC(=O)c1c(NC(=O)C2CCN(S(=O)(=O)c3ccc(Cl)cc3)CC2)sc2c1CCCC2,1.94%
7,Cc1ccc(CNC(=O)C2CCN(S(=O)(=O)c3ccc4nc5c(c(C(=O)O)c4c3)CC(C)CC5)CC2)cc1 (configuration not stated),-3.02%
8,CCOC(=O)CNc1nc(Cl)nc(Nc2ccc(OC)cc2OC)n1,1.38%
9,C=CCNC(=S)NNC(=O)c1ccc(Br)o1,-45.2%
10,Cc1ccccc1NC(=O)CSC1=NCCN1,16%
11,Cc1cc2nc(C)n(CCCNC(=O)Nc3ccccc3)c2cc1C,4.6%
12,CC(=O)Nc1ccc(NC(=O)C(NS(=O)(=O)c2ccc3c(c2)OCCO3)C(C)C)cc1 (configuration not stated),1.54%
13,Cc1ccc(N/N=C2\COC(C)(C)CC2=O)cc1,-0.27%
14,COc1c(F)c(F)c(-c2csc(N)n2)c(F)c1F,41% (active)
15,O=C1c2cccc(OCC(=O)N3N=C(c4cccs4)CC3c3ccc(F)cc3)c2CCN1Cc1ccccc1 (configuration not stated),0.32%
16,Cc1csc(NC(=S)Nc2cccc(Cl)c2)n1,35.5% (active)
17,O=C(O)c1cscn1,-3.08%
18,Cc1ccccc1NC(=O)CSC(=O)c1ccccc1,44.4% (active)
19,O=C(c1ccc(Cn2cc([N+](=O)[O-])cn2)o1)N1CCCC1,-7%
20,O=c1[nH]c(=O)c2nc3ccccc3nc2[nH]1,53.2% (active)
21,Cc1cccc(N(C(=O)Cc2cccs2)C(C(=O)NC2CCCC2)c2ccsc2)c1 (configuration not stated),-14.8%
22,CCOC(=O)CNC(=O)CSc1nc2cccnc2n1CC,0.93%
23,COc1ccc(N/N=C2/CCCCC2=O)cc1,44.5% (active)
24,CCCCC(=O)NC(c1ccc(OC)c(OC)c1)c1ccc2cccnc2c1O (configuration not stated),5.41%
25,Cc1n[nH]c(=O)c2c(NC(=O)CSc3ccccc3F)oc(C)c12,25.1%

row,Structure (SMILES),inhibition
1,CCOc1ccc(NC(=O)CN(C)C(=O)Cc2sc(C)nc2-c2ccc(F)cc2)cc1OCC,-16.1%
2,O=C(c1ccc(F)cc1)N1CCC(n2nnc3ccccc32)CC1,-6.3%
3,Cc1cc(C(F)F)n2nc(C(=O)Nc3ccc(S(=O)(=O)NC45CC6CC(CC(C6)C4)C5)cc3)nc2n1,0.98%
4,O=C(CSc1ccccc1)Nc1cc(Cl)ccc1Oc1ccccc1,6.51%
5,CCOC(=O)c1sc(=S)n(-c2cccc(OC)c2)c1N,40.5% (active)
6,CC1(C(=O)Nc2cccc3cccnc23)CCN1C(=O)CCC1CCCC1 (configuration not stated),-9.79%
7,O=C(Cc1ccccc1Cl)N1CCN(c2ccccn2)CC1,-6.28%
8,Cc1ccc(C2SCC(=O)N2c2ccccc2)cc1 (configuration not stated),48.1% (active)
9,O=C1[C@@H](c2ccccc2)[C@@H](c2ccccc2)N1c1cccnc1,-0.26%
10,OC(c1ccc(Cl)cc1)C(CN1CCOCC1)c1ccccc1 (configuration not stated),-5.53%
11,C=C1c2cccc(OC)c2O[C@H](C(=O)OCC)[C@@H]1CCCCCC,-73.6%
12,O=C1CCCC(O)=C1N=Nc1ccc(S(=O)(=O)N2CCOCC2)cc1,8.62%
13,CC(C)N(C(=O)Cn1cc(SCC(=O)N2CCCC2)c2ccccc21)C(C)C,-0.1%
14,COC(=O)N/N=C/c1ccc(-c2ccc(Cl)c(Cl)c2)o1,15.1%
15,CCN(CC)S(=O)(=O)c1ccc(N2CCOCC2)c(NC(=O)C(C)Oc2ccc(F)cc2)c1 (configuration not stated),3.55%
16,Cc1ccc(OCC(=O)Nc2ccccc2C(=O)NC2CC2)cc1C,8.8%
17,O=C(CC12CC3CC(CC(C3)C1)C2)Nc1ccc2c(c1)COC2=O,10.3%
18,COc1ccc(-c2nc(CS(=O)CC(=O)NCc3ccccn3)c(C)o2)cc1 (configuration not stated),61.9% (active)
19,CC(=O)Nc1ccc(N2C(=O)CC(Sc3nccc(C)n3)C2=O)cc1 (configuration not stated),20.5%
20,Cc1ccc(C)c(OCCC(=O)Nc2cccc(S(=O)(=O)N3CCCC3)c2)c1,10.9%
21,O=C(N/N=C/c1ccc(Br)o1)c1cncc(Br)c1,6.99%
22,COCCN(C(=O)c1ccccc1F)c1c(N)n(Cc2ccccc2)c(=O)[nH]c1=O,-9.82%
